# Test results reported in PubChem BioAssay AID1210 (NMMLSC, 2008).
# Calls of active or inactive are those of the source.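 How the source made its calls: active means blocks over 70% of labeled estradiol binding at 10 µM, or over a set limit at 100 nM; inactive means the rest.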
# Biological target: Estrogen receptor beta (Homo sapiens) (UniProt Q92731)
# Test: displacement of fluorescent estrogen from ERbeta – cell-based, Cos7 ERbeta-GFP, flow cytometry, primary screen (AID 1210);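 further: 0% = DMSO vehicle wells and 100% = complete loss of labeled estradiol signal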
# Details: fluorescent estrogen binding, stronger effect = higher value
# [1] = ligand binding inhibition, at 0.1 µM
# Chain of Estrogen receptor beta (Homo sapiens) (Q92731 whole entry, looked up): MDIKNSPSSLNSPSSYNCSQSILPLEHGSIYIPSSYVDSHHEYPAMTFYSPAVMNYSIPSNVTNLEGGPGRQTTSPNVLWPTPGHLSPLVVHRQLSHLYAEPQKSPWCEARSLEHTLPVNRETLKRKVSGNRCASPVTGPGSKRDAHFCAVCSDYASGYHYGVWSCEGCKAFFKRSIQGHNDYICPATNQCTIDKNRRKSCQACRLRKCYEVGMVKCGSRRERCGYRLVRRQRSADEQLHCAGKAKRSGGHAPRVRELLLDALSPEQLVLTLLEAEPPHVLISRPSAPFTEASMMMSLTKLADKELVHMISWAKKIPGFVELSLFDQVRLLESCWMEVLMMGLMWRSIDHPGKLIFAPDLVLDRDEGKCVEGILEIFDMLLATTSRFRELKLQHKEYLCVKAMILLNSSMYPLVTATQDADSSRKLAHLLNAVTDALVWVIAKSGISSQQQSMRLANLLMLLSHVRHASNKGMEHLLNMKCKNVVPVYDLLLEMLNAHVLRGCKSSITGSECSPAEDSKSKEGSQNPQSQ
SMILES,inhibition (at 10 µM),inhibition [1]
COc1ccc(OC)c(C2Nc3c(Cl)ccc(C(=O)O)c3C3C=CCC32)c1 (stereo not drawn),0% (inactive),52%
CCCc1nc2sc3ccccc3c(=O)c2c(=O)n1Cc1ccco1,21% (inactive),5%
Cc1ccc(S(=O)(=O)Cc2ccc(C(=O)N3CCc4ccccc4C3)o2)cc1,43% (inactive),10%
O=C(O)c1ccc(NS(=O)(=O)c2ccc3c(c2)C2C=CCC2C(c2ccccc2F)N3)cc1 (stereo not drawn),7% (inactive),9%
Nc1ccc(-c2cc(-c3cccc(N)c3)nc(-c3ccccc3)n2)cc1,39% (inactive),27%
CSC1=N/C(=C\c2ccc(Br)o2)C(=O)S1,26% (inactive),43%
Cc1nc(-c2ccc(O)c(O)c2)cs1,31% (inactive),4%
COc1cc(C2C(C#N)=C(N)Oc3cc(C)oc(=O)c32)cc2c1OCO2 (stereo not drawn),32% (inactive),46%
COc1ccc(C2CC(c3ccccc3)=NN2C(=O)CSc2nccc(=O)[nH]2)cc1 (stereo not drawn),33% (inactive),37%
CCN1CCc2nc(NC(=O)Cc3ccc4c(c3)OCCO4)sc2C1,26% (inactive),4%
Nc1cc2sc(-c3ccc(C(=O)O)cc3)nc2cc1Cl,22% (inactive),44%
Oc1ccc(-c2nc(-c3ccc(O)c(O)c3)cs2)cc1,55% (inactive),54%
CCCc1nnc2n1N=C(c1ccc(-c3cc(Cl)ccc3Cl)o1)CS2,43% (inactive),48%
O=C(O)c1cc(-c2ccc(O)cc2)nc2ccccc12,57% (inactive),8%
O=C(Nc1cc(C(F)(F)F)ccc1N1CCOCC1)C1Cc2ccccc2CN1C(=O)c1ccco1 (stereo not drawn),73% (active),13%
Cc1c(C(=O)OCc2ccccc2)[nH]c2c1C(=O)CC(c1ccco1)C2 (stereo not drawn),45% (inactive),17%
CCc1ccc(Nc2cc(C(=O)NCCCN3CCOCC3)c3ccccc3n2)cc1,38% (inactive),12%
Cc1nnc(Oc2ccccc2F)c2ccccc12,47% (inactive),38%
O=C1N/C(=C\c2ccc(O)cc2)C(=O)c2ccccc21,21% (inactive),1%
CCOC(=O)c1c(C)oc2c1c(C=NC1CCS(=O)(=O)C1)c(O)c1ccccc12 (stereo not drawn),38% (inactive),11%
Cc1cc(C)c2c(c1)[C@@H]1C=CC[C@@H]1[C@H](c1ccc(S(=O)(=O)N3CCOCC3)cc1)N2,35% (inactive),48%

SMILES,inhibition (at 10 µM),inhibition [1]
Cc1ccc(Cn2c(NC(=O)c3ccco3)nc3ccccc32)cc1,10% (inactive),19%
COc1ccc(C2Nc3ccccc3C(=O)N2Cc2ccccc2)cc1Cn1nnc2ccccc21 (stereo not drawn),38% (inactive),45%
O=C(c1cc2sccc2n1Cc1ccccc1)N1CCc2ccccc21,42% (inactive),2%
COc1cc(/C=C2\OC(=O)c3c(OC)cccc32)ccc1O,55% (inactive),28%
COc1ccc(NC(=O)C(c2ccccc2)N(C)C(=O)c2ccc(=O)[nH]c2)cc1 (stereo not drawn),17% (inactive),56%
CCn1c(=NC(=O)c2ccc(N3C(=O)CCC3=O)cc2)sc2c(OC)ccc(OC)c21,64% (inactive),57%
NNc1nc2sc3c(c2c(=O)[nH]1)CCc1ccccc1-3,23% (inactive),37%
CCOC(=O)c1c(/N=C/c2ccc(O)cc2O)sc2c1CCC2,33% (inactive),22%
COc1nc(-c2ccc(Cl)cc2)ccc1-c1noc(-c2ccco2)n1,72% (active),56%
Cc1cc(-c2ccccc2)nc2cc(C(N)=O)nn12,49% (inactive),14%
C[C@@H]1O[C@@H](Oc2c(-c3cc(O)c(O)c(O)c3)oc3cc(O)cc(O)c3c2=O)[C@H](O)[C@H](O)[C@H]1O,31% (inactive),30%
O=C(O)C1CSC(c2coc3ccccc3c2=O)N1 (stereo not drawn),26% (inactive),46%
Cc1ccc(C)c(SCC(=O)OCC(=O)c2ccco2)c1,50% (inactive),57%
Nc1ccc(N2CCN(C(=O)c3ccco3)CC2)cc1,49% (inactive),25%
Cc1ccc(C(=O)N/N=C/c2ccc([N+](=O)[O-])s2)cc1,38% (inactive),58%
c1ccc(OCc2nnc3sc(C4COc5ccccc5O4)nn23)cc1 (stereo not drawn),29% (inactive),28%
COC(=O)c1ccc2c(=O)n(CC3CCCO3)c(SCC(=O)Nc3ccccc3Cl)nc2c1 (stereo not drawn),65% (inactive),4%
O=C1OC(c2ccc(O)cc2)(c2ccc(O)cc2)c2ccccc21,51% (inactive),11%
Cc1ccnc(NS(=O)(=O)c2ccc(NC(=O)Cc3cccs3)cc2)n1,38% (inactive),47%
Cc1cc2oc(=O)cc(COC(=O)c3n[nH]c4ccccc34)c2cc1C,68% (inactive),18%
CCC1(CC)NC(=O)N(CC(=O)Nc2sc3c(c2C(N)=O)CCC3)C1=O,16% (inactive),5%

SMILES,inhibition (at 10 µM),inhibition [1]
c1coc(-c2nnc3sc(Cc4cccs4)nn23)c1,5% (inactive),53%
COc1cccc(-c2[nH]nc3c2C(c2ccoc2)C(C#N)=C(N)O3)c1 (stereo not drawn),54% (inactive),29%
CCOc1cccc2cc(-c3cn4cc(C)ccc4n3)c(=O)oc12,27% (inactive),16%
O=c1c2c([nH]c3ccccc13)C(=C1CCCC1)CC2,42% (inactive),11%
Cc1cc(=O)oc2c(CN3CCC(C)CC3)c(O)c(Cl)cc12,20% (inactive),11%
O=C(OCC(=O)N1CCN(C(=O)c2ccco2)CC1)c1cc(-c2ccco2)nc2ccccc12,25% (inactive),33%
O=C1C2C3C=CC(C3)C2C(=O)N1c1cccc2cccnc12 (stereo not drawn),55% (inactive),51%
Cc1ccc(C(=O)NCC(=O)OCC(=O)c2c(N)n(C)c(=O)n(C)c2=O)s1,5% (inactive),25%
N=C1C(c2nc3ccccc3[nH]2)=C(O)CN1c1ccc(CC(=O)O)cc1,26% (inactive),21%
CCC1(C)NC(=O)N(CC(=O)Nc2sc3c(c2C(N)=O)CCC3)C1=O (stereo not drawn),58% (inactive),39%
Cc1cc2n(c1)CCn1c(C)ccc1-2,17% (inactive),31%
COc1cc2c(cc1O)CC[n+]1cc3c(OC)c(OC)ccc3cc1-2,25% (inactive),23%
O=C1c2ccccc2C(=O)N1/N=C/c1ccc(O)c(O)c1,58% (inactive),54%
CCOc1ccc(C2C3=C(Nc4nc(N)[nH]c(=O)c42)c2ccccc2C3=O)cc1 (stereo not drawn),22% (inactive),39%
COc1ccc(/C=N/NC(=O)c2nc(-c3ccccc3)n(-c3ccccc3)n2)c(O)c1,45% (inactive),33%
Cc1nn(-c2ccccc2)c2sc(C(=O)c3c(N)n(C)c(=O)n(C)c3=O)cc12,22% (inactive),32%
O=C(Nc1nc(-c2nc3ccccc3s2)cs1)C1COc2ccccc2O1 (stereo not drawn),19% (inactive),2%
CN=c1scc(C)n1/N=C/c1ccc(O)cc1O,58% (inactive),6%
CC(C)(C)c1nnc2sc(SC/C(O)=C(\C#N)c3nc4ccccc4[nH]3)nn2c1=O,31% (inactive),15%
O=c1cc(O)c2c(=O)n(-c3ccccc3)c3c(c2o1)CCCCCC3,59% (inactive),2%
O=c1cc(CSc2nnnn2-c2ccccc2)nc(Nc2ccc(F)cc2)[nH]1,0% (inactive),25%

SMILES,inhibition (at 10 µM),inhibition [1]
CCNC(=O)c1ccc2c(c1)C1C3CCC(C3)C1C(c1ccccc1)N2 (stereo not drawn),29% (inactive),58%
COc1ccc(C(Nc2ccccn2)c2oc(CO)cc(=O)c2O)cc1 (stereo not drawn),75% (active),40%
COc1cc2c(cc1O)C(Cc1ccc(O)cc1)NCC2 (stereo not drawn),72% (active),11%
COc1ccc(C2Nc3ccccc3C(=O)N2c2ccc(Cl)cc2)cc1Cn1cc([N+](=O)[O-])cn1 (stereo not drawn),63% (inactive),36%
Cc1ccc(-c2csc(NC(=O)c3ccno3)n2)cc1,40% (inactive),28%
NC(=O)c1c(NC(=O)c2cc3ccccc3o2)sc2c1CCC2,18% (inactive),54%
CCC(=O)Oc1ccc(/C(CC)=C(\CC)c2ccc(OC(=O)CC)cc2)cc1,68% (active),80%
Cc1cc(-c2nn3c(-c4ccccc4)nnc3s2)c2ccccc2n1,71% (active),45%
CCSc1nnc(NC(=O)C2Cc3ccccc3CN2C(=O)c2ccco2)s1 (stereo not drawn),45% (inactive),34%
O=C(Cn1c(=O)n(Cc2ccco2)c(=O)c2c3c(sc21)CCCCC3)Nc1ccccc1,37% (inactive),39%
CCc1ccc(NC(=O)c2noc3c2CCC3)cc1,8% (inactive),22%
COc1ccc2[nH]c3nc(SCc4nnc(-c5ccc(C)cc5)o4)nnc3c2c1,49% (inactive),18%
Cn1nnnc1SCC(=O)Nc1nc(-c2ccccc2)c(-c2ccccc2)o1,39% (inactive),32%
Cc1c(N=Cc2ccc(O)c(Br)c2)cccc1[N+](=O)[O-],33% (inactive),34%
Oc1cccc(-c2nc3ccc4ccccc4c3c3c2CCC3)c1,39% (inactive),21%
O=c1[nH]cnc2c1sc1nc3c(c(-c4ccc(Cl)cc4)c12)CCC3,51% (inactive),19%
COc1ccc(C2Nc3ccccc3C(=O)N2c2ccccc2)cc1Cn1cc([N+](=O)[O-])cn1 (stereo not drawn),26% (inactive),45%
Cc1ccc(S(=O)(=O)Cc2ccc(C(=O)N3CCN(Cc4ccccc4)CC3)o2)cc1,37% (inactive),18%
O=C(Nc1nccs1)c1nc(-c2ccccc2)n(-c2ccccc2)n1,38% (inactive),22%
Cc1ccc2c(c1)c(=O)c1c3n2CCN(C(=O)CCl)C3CC1 (stereo not drawn),37% (inactive),33%
COc1cc(NC(=O)c2cccs2)c(C(=O)OCC(=O)NC(=O)NCc2ccccc2)cc1OC,8% (inactive),17%
